# Screens deposited in PubChem BioAssay by several laboratories.
# NLRP3 yeast inh: NALP3 inhibition in yeast. inhibition, % at 10 µM. Yeast reconstituted NLRP3/ASC/caspase-1, beta-gal luminescence, 24 h. 0.39% of 330,000 active;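 active = inhibition of 50% or more; inactive = inhibition below 50%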;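 note: plate controls were induced DMSO wells for no effect and uninduced yeast grown without galactose for full effect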
# PfHsp90 yeast 2: growth inhibition of yeast expressing Plasmodium Hsp90. inhibition, % at 9.4 µM. S. cerevisiae expressing PfHsp90, BacTiter-Glo ATP, 48 h; yeast lacking PDR1 and PDR3 efflux regulators. 0.32% of 310,000 active;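 active = every replicate shows inhibition above about 80%, whatever the replicate mean, limit read from the data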;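 note: 0% = DMSO neutral controls and 100% = 20 µM radicicol positive controls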
# tim23-1 inh: growth inhibitors of tim23-1 mutant yeast | S. cerevisiae tim23-1 growth, BacTiter-Glo luminescence, 24 h | inhibition, % at 20 µM | 1.3% of 330,000 active | AID 463212;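 active = growth inhibition of the mutant yeast at or above 50%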;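 note: temperature-sensitive mutant grown at 25 °C; plate controls were DMSO-treated mutant yeast for no effect and medium wells lacking yeast for full effect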
# NALP1 inh: inhibitors of NALP1 inflammasome in yeast | S. cerevisiae NALP1/ASC/caspase-1 growth, X-gal OD620, 72 h | inhibition, % at 10 µM | 0.61% of 280,000 active | AID 2071; in the data active = inhibition mostly above about 24%, no sharp cut-off; inactive = mostly below about 32%
# tim10-1 inh: growth inhibitors of tim10-1 mutant yeast; 2.2% of 330,000 active; S. cerevisiae tim10-1 ts strain growth, BacTiter-Glo, 24 h; inhibition, % at 20 µM;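 active = inhibition of at least 40%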;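 note: mutant grown at 25 °C; 0% = DMSO wells with yeast and 100% = wells holding no yeast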
# TIM10 inh: TIM10 yeast growth inhibition; S. cerevisiae TIM10 strain growth, BacTiter-Glo luminescence, 24 h; inhibition, % at 10 µM; 1.4% of 330,000 active;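 active = inhibition of 40% or more at the single tested concentration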;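 note: wild-type TIM10 isogenic control strain grown at permissive 25 °C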
# NALP3 yeast conf: confirmation of NALP3 inhibitors in yeast; shares compounds with NLRP3 yeast inh; yeast expressing human NALP3, luminescence; inhibition, % at 10 µM; 81% of 1,300 active; AID 435006; in the data active = inhibition above about 48%
# Casp1-ASC yeast: caspase-1-ASC yeast counter-screen hit; AID 488784; shares compounds with NLRP3 yeast inh; inhibition, % at 10 µM; 66% of 1,000 active; yeast expressing Caspase-1-ASC, luminescence counter screen
# NALP3 yeast rt: retest-confirmed inhibitor of NALP3 in yeast | shares compounds with NLRP3 yeast inh | yeast expressing human NALP3, luminescence read-out | inhibition, % at 10 µM | 53% of 1,000 active
# Starred values were filed as active, the others as inactive; . = no result shown. This is a sample that favours compounds with a hit; in the whole collection about 4.2% have one here. Cut-off read from the data, not from the text of the source, unless noted: active = inhibition above about 50%; inactive = the rest.
SMILES,NLRP3 yeast inh,PfHsp90 yeast 2,tim23-1 inh,NALP1 inh,tim10-1 inh,TIM10 inh,NALP3 yeast conf,Casp1-ASC yeast,NALP3 yeast rt
N=c1c(C(=O)NCCN2CCOCC2)cc2c(=O)n3ccccc3nc2n1CCc1ccccc1,12,-21,-2,14,-12,12,.,.,.
Cn1ncc2c(Nc3ccc(-c4ccccc4)cc3)ncnc21,51*,-7,45,19,-22,19,52*,60*,54*
CCOc1ccc(NC(=O)c2csc3c2CCCC3)cc1,52*,1,16,48,14,-9,46,.,.
CCC(C)N1CCC(Oc2ccc(C(=O)NCc3ccccn3)cc2)CC1 (stereo not given),1,-4,4,14,21,2,.,.,.
CCCOc1ccc2c3c(c(=O)oc2c1)CCCC3,55*,3,34,7,-3,-22,63*,78*,64*
Cc1ccc(/C=C2\SC(=S)N(c3cccnc3)C2=O)cc1,54*,-6,8,13,1,10,24,.,.
COc1ccccc1NC(=O)Nc1ccc(C)cn1,61*,-8,25,-3,0,-16,76*,68*,65*
CC(=O)NC(c1cc(Cl)c2cccnc2c1O)C(C)C (stereo not given),22,6,25,.,23,-22,.,.,.
Cc1csc(=Nc2cccnc2)n1CC1CCCCC1,-107,1,39,-4,22,37,-3,.,.
C[C@]12CC[C@H](OC(=O)CCC(=O)O)CC1=CCC1C2CC[C@@]2(C)C1CC[C@@H]2N (stereo not given in full),8,.,4,.,12,-1,.,.,.
CN(Cc1ccccc1F)C(=O)c1sccc1-c1ccccc1,28,-24,24,3,28,28,.,.,.
CCOn1c(=O)c(=O)n(OC)c2ccccc21,12,-3,20,.,3,4,.,.,.
COc1cc(-c2nc3ccccn3c2/N=C/c2cc(OC)c(O)cc2Cl)ccc1O,-105,-48,29,-11,29,18,-19,.,.
CC(=O)Oc1cccc(C(=O)Nc2ccccc2C(=O)N2CCCC2)c1,13,-22,13,9,11,8,.,.,.
O=C(NNC(=S)NC(=O)c1ccc(Br)cc1)c1ccc([N+](=O)[O-])cc1,53*,-16,30,4,-2,8,37,37,54*
CC1Cc2nc(SCC(=O)OCc3ccccc3)n(C)c(=O)c2S1 (stereo not given),59*,-12,7,.,4,-35,70*,43,39
Cn1c(=O)c(N=O)c(N)n(Cc2ccccc2)c1=S,3,-38,12,.,-6,12,.,.,.
CCc1ccc2oc(-c3ccc(OC)cc3)cc(=Nc3c(C)n(C)n(-c4ccccc4)c3=O)c2c1,53*,-29,36,-4,-9,11,42,54*,43
O=C(CSc1nnc(NC(=O)C2CC2)s1)NCc1ccccc1,1,10,5,4,-10,-8,.,.,.
COc1cccc(NC(=O)c2ccc(OC(F)(F)F)cc2)c1,50*,18,15,.,4,15,63*,41,19
Oc1ccc(-c2nc3c4c(ncn3n2)-c2ccccc2CC42CCCC2)cc1,6,6,6,42,12,7,.,.,.
CCOc1cc(S(=O)(=O)Nc2ccccc2CC)ccc1Cl,21,-30,33,-3,26,10,.,.,.
Cc1nc2nc(SCc3ccccc3)[nH]n2c(=O)c1CCC(C)C,17,-26,9,-13,33,17,.,.,.
CCOC(=O)N1CCN(S(=O)(=O)c2ccc(C(=O)Nc3nnc(C4CC4)o3)cc2)CC1,-12,-48,-4,34,-1,-9,.,.,.
COc1ccc(N(C(=O)CNC(=O)c2cccs2)C(C(=O)NCC2CCCO2)c2ccccc2)cc1OC (stereo not given),10,14,16,-6,-6,-1,.,.,.
SMILES,NLRP3 yeast inh,PfHsp90 yeast 2,tim23-1 inh,NALP1 inh,tim10-1 inh,TIM10 inh,NALP3 yeast conf,Casp1-ASC yeast,NALP3 yeast rt
N#Cc1nc(Cc2ccccc2)oc1NCc1cccnc1,1,-7,-4,4,-1,-9,.,.,.
O=S(=O)(c1ccc(Cl)s1)N1CCN(CCc2ccccc2)CC1,60*,0,37,18,33,13,76*,63*,53*
CCOC(=O)Cc1csc(NC(=S)NC(=O)c2ccc(Cl)cc2)n1,10,.,3,14,6,-2,.,.,.
CCOC(=O)c1cnc2c(C(F)(F)F)cccc2c1N1CCN(C)CC1,10,0,7,10,12,-12,.,.,.
CCn1c(COc2ccc(C)cc2)nnc1SCc1ccc(C#N)cc1,61*,2,34,15,31,-3,71*,54*,39
CCc1nc(Nc2cc(OC)ccc2OC)c2oc3ccccc3c2n1,18,-5,5,15,6,20,.,.,.
O=S(=O)(Oc1ccc(Cl)cc1)c1cccc2cccnc12,58*,.,15,16,4,-14,54*,72*,61*
C/C(=N\Nc1ncc(Br)cn1)c1cccc([N+](=O)[O-])c1,51*,-6,29,5,13,-2,61*,64*,49
COc1cc(-c2nc3ccccn3c2/N=C/c2ccccc2)ccc1O,16,20,18,-10,29,14,.,.,.
CCCCCc1nnc(NC(=O)OCCC)s1,54*,15,31,28,24,18,73*,57*,47
Cn1cccc1/C=N/n1c(-c2ccccc2)n[nH]c1=S,34,-3,26,7,10,32,.,.,.
NCCNC(=O)c1c(O)c2cccc3c2n(c1=O)CCC3,61*,5,41,35*,-14,33,75*,51*,46
COc1c(Cl)cc(Cl)cc1C(=O)Nc1ccc(NC(C)=O)cc1,35,11,45,12,28,27,.,.,.
C=CCNc1nc(Cl)nc(Nc2ccc(OCC)cc2)n1,52*,8,17,43,21,19,46,38,34
CS/C(=N\S(=O)(=O)c1cccs1)Nc1cccc(Cl)c1C,-118,-10,20,14,19,24,-3,.,.
CCC(=O)N1CCN(c2ccc(NC(=O)c3ccc([N+](=O)[O-])o3)cc2Cl)CC1,.,-6,.,3,.,.,.,.,.
Cc1c(C(=O)NCCC2=CCCCC2)oc2ccc(S(=O)(=O)N3CCOCC3)cc12,58*,.,26,6,9,23,62*,55*,43
COc1ccc2cc(C(=O)N3CCCC(Nc4ccc(F)cc4)C3)n(C)c2c1 (stereo not given),10,2,30,35*,18,-1,.,.,.
CCn1c(SCc2ccccc2)nnc1-c1cccs1,14,.,37,-77,39,31,.,.,.
CCOc1ncnc2c1[nH]c1ccccc12,61*,-6,28,.,-58,23,82*,.,.
